Here are results for 81 compounds from article PMC12548414.

Each structure is given as a SMILES string. The whole screen tested about 1,600 compounds, of which about 20 (1%) showed an effect of 50% or more. Shown is part of a subset that was picked to be rich in strong results.

This test relates to T1, E. coli pLC1021 (luc-trpAt trans-translation reporter).
T1 construct: pLC1021 luc-trpAt reporter strain
On the set-up: species or system Escherichia coli pLC1021; luc-trpAt non-stop luciferase reporter; luminescence rises when trans-translation is inhibited; normalized to KKL-35 and DMSO. To be noted: reporter signal, KKL-35 = 100%; rise means trans-translation inhibition; 2 h, 20 µM. In short, it runs like this: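 Cells carrying the non-stop luc-trpAt reporter were exposed to 20 µM compound for 2 h at room temperature, then Bright-Glo was added and luminescence read at 560 nm after 10 min. Signals were normalised per plate to DMSO and 20 µM KKL-35 wells. Hits: activity one SD above the median; ≥2 biological repeats averaged.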
Consider `COc1ccc(-c2cc(=O)c3cc(OCC(=O)OC(C)C)ccc3o2)cc1` [KKL-1864], for which the “% activation” value was 2%.

In the case of `COC(=O)C(CCSC)NC(=O)c1cc(COc2ccc(F)cc2Cl)on1` (stereo not drawn) [KKL-0497], the “% activation” value is 9%.

On to `Cc1ccc(C(=O)Oc2ccc(Cl)c3cccnc23)cc1[N+](=O)[O-]` [KKL-1383], for which the “% activation” value worked out at 0%.

Consider `CC(C)(C)c1cc(Cl)c(O)c(NC(=S)NC(=O)c2cccc3ccccc23)c1` [KKL-0905], for which the “% activation” value came to 0%.

Consider `Cc1ccccc1CN1CC[C@@H]2[C@H](C1)[C@@H](c1ccc(F)cc1)CN2C(=O)C(C)C` [KKL-1218], for which the “% activation” value worked out at 2%.

In the case of `Cc1cc(NCc2ccccn2)n2ncc(-c3ccccc3)c2n1` [KKL-0947], the “% activation” value is recorded as 0%.

For the compound `CCOC(=O)/C(C#N)=C/c1ccc(-c2ccc(F)cc2)o1` [KKL-0788], the “% activation” value is 0%.

`CN1CCN(c2cc(-c3ccc(F)cc3)nc(-c3ccncc3)n2)CC1` [KKL-1844]: the “% activation” value worked out at 0%.

On to `CCOC(=O)Cc1csc(NC(=O)c2c(O)c3ccccc3n(CCC(C)C)c2=O)n1` [KKL-1615], for which the “% activation” value was found to be 75%.

On to `CCc1ccc(CCC(=O)Nc2ccc(C)cc2)o1` [KKL-1248], for which the “% activation” value turned out to be 0%.

For the compound `COc1ccccc1C(=O)NNC(=S)NC(=O)c1ccc(-c2ccccc2)cc1` [KKL-0561], the “% activation” value was 11%.

Regarding `O=C(Nc1ccc(Cl)cc1C(F)(F)F)c1ccc([N+](=O)[O-])o1` [KKL-0712], the “% activation” value came to 0%.

With `CCOC(=O)c1ccc(NC(S)=Nc2ccc(Oc3ccccc3)cc2)cc1` [KKL-1317], the “% activation” value is 0%.

Turning to `Cc1ccc(-c2cc(C(=O)N3CCCC(N4CCN(c5ccccc5C)CC4)C3)[nH]n2)s1` (stereo not drawn) [KKL-0485], the “% activation” value is listed as 0%.

For the compound `O=C(Nc1ccc2c(c1)OCCO2)c1cccc2nc3ccccc3nc12` [KKL-0843], the “% activation” value came out at 0%.

In the case of `O=C(NCc1ccco1)N1CCN(Cc2ccc(Cl)s2)CC1` [KKL-1727], the “% activation” value is reported as 3%.

For the compound `NC1CCc2nc(-c3cccnc3)nc(Nc3ccc(C(F)(F)F)cc3)c2C1` (stereo not drawn) [KKL-0526], the “% activation” value was 137%.

With `Cc1ccc(C(=O)NCCC2=CCCCC2)cc1Br` [KKL-1393], the “% activation” value came to 0%.

Take `OC(CN1CCC(O)(c2ccc(F)cc2)CC1)c1ccc(-c2ccccc2)cc1` (stereo not drawn) [KKL-0933]: the “% activation” value was determined as 0%.

With `Cc1ccc(NCCC(=O)c2ccc([N+](=O)[O-])cc2)cc1C` [KKL-0401], the “% activation” value came out at 14%.

With `O=C(COc1cccc(F)c1)Nc1nc(-c2ccccn2)cs1` [KKL-1787], the “% activation” value is on record as 5%.

Take `O=C(CN1CCN(Cc2ccccc2)CC1)Nc1ccc([N+](=O)[O-])cc1C(=O)c1ccccc1` [KKL-1480]: the “% activation” value was found to be 0%.

With `FC(F)(F)c1cccc(-n2cc(-c3ccccc3)c3c(NCc4cccnc4)ncnc32)c1` [KKL-1573], the “% activation” value was found to be 0%.

With `Cc1cccc(NC(=S)NC(=O)CC23CC4CC(CC(C4)C2)C3)c1` [KKL-1311], the “% activation” value is recorded as 0%.

`Cc1c(C(=O)NC(=S)Nc2ccc(Oc3ccc(Cl)cc3)cc2)cccc1[N+](=O)[O-]` [KKL-0735]: the “% activation” value is 17%.

As for `NC1CCc2nc(-c3ccncc3)nc(Nc3cccc(C(F)(F)F)c3)c2C1` (stereo not drawn) [KKL-0541], the “% activation” value is 802%.

For `Cc1cnc(N2CCN[C@@H](Cc3ccccc3)C2)nc1Oc1ccc(-n2ccnc2)cc1` [KKL-1724], the “% activation” value amounted to 6%.

Regarding `CCCOC(=O)c1ccc(NC(=S)NC(=O)c2ccc(Cl)cc2)cc1` [KKL-0761], the “% activation” value is reported as 3%.

As for `O=C(Nc1ccc(Cl)cc1)c1cc2c(cc1O)[nH]c1ccccc12` [KKL-0896], the “% activation” value is given as 102%.

As for `COc1ccc2[nH]c(CNCCc3nc4cc(Cl)ccc4[nH]3)cc2c1` [KKL-1215], the “% activation” value is reported as 0%.

As for `Cc1ccc(Nc2c(-c3ccccn3)nc3ccc(C)cn23)cc1` [KKL-1199], the “% activation” value was 4%.

In the case of `Clc1cc(Br)ccc1OCCCCn1ccnc1` [KKL-1286], the “% activation” value is recorded as 0%.

Turning to `N#CCc1ccc(NC(=O)/C=C/c2ccc([N+](=O)[O-])o2)cc1` [KKL-1204], the “% activation” value was found to be 0%.

Take `COc1ccccc1N1C(=O)c2cccc3cc([N+](=O)[O-])cc(c23)C1=O` [KKL-1508]: the “% activation” value is 0%.

Consider `CN1CCN(c2cc(-c3ccncc3)nc(-c3ccccc3)n2)CC1` [KKL-1795], for which the “% activation” value came to 237%.

In the case of `CCOC(=O)c1ccc(NC(=O)C2C(=O)N(C)C3(C)CC2c2ccccc2O3)cc1` (stereo not drawn) [KKL-1246], the “% activation” value stood at 0%.

In the case of `O=C(Nc1ccc(Cl)cc1)Nc1ccc(F)c(F)c1` [KKL-1350], the “% activation” value came to 0%.

For `CCCCCn1c(=O)c(C(=O)Nc2nc3ccccc3[nH]2)c(O)c2ccccc21` [KKL-1004], the “% activation” value was 7%.

Consider `Cc1cc(C)c(-n2cccn2)c(CN(CCCn2ccnc2)Cc2ccc(F)cc2)c1` [KKL-1032], for which the “% activation” value turned out to be 8%.

Regarding `CCCCCCn1c(=O)c(C(=O)Nc2nc(CC(=O)OCC)cs2)c(O)c2ccccc21` [KKL-0986], the “% activation” value is 0%.

For the compound `CC(C)(C)c1ccc(C(=O)NC(=S)Nc2ccc(C(=O)O)cc2)cc1` [KKL-1314], the “% activation” value stood at 0%.

For `CSc1nccc(N2CCCC(CCC(=O)NCc3ccc(F)c(F)c3)C2)n1` (stereo not drawn) [KKL-0346], the “% activation” value amounted to 0%.

As for `Cc1cc(CN2CCC(O)(c3ccccc3)C2)ccc1N1CCCC1` (stereo not drawn) [KKL-0330], the “% activation” value worked out at 0%.

Regarding `c1ccc(CCNc2ccnc3cc4ccccc4cc23)cc1` [KKL-1051], the “% activation” value was 0%.

On to `c1cnc(N2CCN(c3nncc(-c4ccc(C5CCCCC5)cc4)n3)CC2)cn1` [KKL-0667], for which the “% activation” value is given as 0%.

Turning to `CCn1cc(C(=O)O)c(=O)c2cc(F)c(N3CCN(C(S)=Nc4cc(C(F)(F)F)ccc4Cl)CC3)cc21` [KKL-1476], the “% activation” value is 5%.

`CSc1ncc(CN2CCCC(C(=O)c3ccc(-c4ccccc4)c(F)c3)C2)cn1` (stereo not drawn) [KKL-0344]: the “% activation” value came to 0%.

As for `Oc1cccc2ccc(/C=C/c3cccc(F)c3)nc12` [KKL-1464], the “% activation” value was determined as 18%.

As for `COc1ccc(C(C)(C)C)cc1N=C(S)Nc1ccc(Cl)c(Cl)c1` [KKL-1535], the “% activation” value was determined as 0%.

In the case of `CCC(C)c1ccc(O)c(NC(=S)NC(=O)c2cncc(Br)c2)c1` (stereo not drawn) [KKL-0711], the “% activation” value amounted to 3%.

Turning to `CCn1cc(C(=O)O)c(=O)c2cc(F)c(N3CCNCC3)cc21` [KKL-0831], the “% activation” value is on record as 56%.

With `Nc1nc(N)c2c(Sc3ccc4ccccc4c3)cccc2n1` [KKL-1710], the “% activation” value is 0%.

With `Fc1ccc(Nc2nc(-c3ccccn3)cs2)cc1` [KKL-0715], the “% activation” value amounted to 18%.

As for `O=C(Nc1ccc(F)cc1)NC1CCCCCCC1` [KKL-1335], the “% activation” value was found to be 0%.

Turning to `CC(C)(C)C(=O)CC1(O)Oc2ccccc2N=C1C=C(O)C(C)(C)C` (stereo not drawn) [KKL-1740], the “% activation” value stood at 6%.

As to `Cc1ccccc1OCCCON1C(=N)N=C(N)NC1(C)C` [KKL-1698], the “% activation” value worked out at 11%.

Regarding `CC(=O)NC(=S)NNC(=O)c1ccc(C(C)(C)C)cc1` [KKL-0588], the “% activation” value turned out to be 143%.

For `FC(F)(F)c1nnc2ccc(Sc3nnc(-c4ccco4)o3)nn12` [KKL-1754], the “% activation” value stood at 1%.

With `O=C(Nc1ccn(Cc2ccc(Cl)cc2)n1)c1ccc2c(c1)OCO2` [KKL-0566], the “% activation” value came out at 0%.

As to `Cn1cc(CCNC(=O)Nc2ccc(N3CCCCC3)nc2)cn1` [KKL-1828], the “% activation” value was found to be 0%.

Take `CC(=O)NC(=S)NNC(=O)c1ccc(C)c(Br)c1` [KKL-0065]: the “% activation” value was determined as 186%.

For the compound `c1ccc(-c2nc3c(c(N4CCN(Cc5cc6ccccc6[nH]5)CC4)n2)CCC3)cc1` [KKL-0483], the “% activation” value was determined as 0%.

With `COc1ccccc1CN1CCCCC1C(=O)Nc1ccc(-n2cccn2)cc1` (stereo not drawn) [KKL-0494], the “% activation” value amounted to 3%.

Turning to `CCC(Sc1nc2ccccc2o1)C(=O)Nc1nnc(C)s1` (stereo not drawn) [KKL-1356], the “% activation” value was determined as 2%.

Take `Brc1cncc(-c2cc(NCCCn3ccnc3)nc(-c3ccccc3)n2)c1` [KKL-1784]: the “% activation” value was 0%.

Turning to `C(=C\c1nc(N2CCCC2)c2ccccc2n1)/c1ccccc1` [KKL-1269], the “% activation” value was 0%.

On to `COC(=O)[C@@H]1Cc2c([nH]c3ccccc23)[C@H]2C[C@@H](NC(C)C)C[C@@H](c3cccc(Cl)c3)N21` [KKL-1594], for which the “% activation” value was 1%.

On to `Nc1cccnc1Nc1ccc(Cl)cc1` [KKL-1858], for which the “% activation” value amounted to 0%.

As to `Cn1nc(-c2ccc3ccccc3c2)cc1[C@H]1CN2CC[C@H]1C[C@@H]2COC(=O)Nc1cccc(C(F)(F)F)c1` [KKL-0323], the “% activation” value stood at 0%.

For `O=C(CCCSc1ccccc1)Nc1nc(-c2ccccn2)cs1` [KKL-0800], the “% activation” value was 1%.

`COc1ccc(C(=O)Oc2cccc3cccnc23)cc1[N+](=O)[O-]` [KKL-1648]: the “% activation” value amounted to 0%.

Take `c1ccc(-c2nn(-c3ccccc3)cc2CNC2CCCc3c2cnn3-c2ccccn2)cc1` (stereo not drawn) [KKL-1169]: the “% activation” value worked out at 0%.

Take `Cc1cc([N+](=O)[O-])ccc1NC(=O)CN1C2CCC1CC(NC(=O)NC13CC4CC(CC(C4)C1)C3)C2` (stereo not drawn) [KKL-1619]: the “% activation” value is 0%.

For `CCC(C)NCCCOc1ccc(Cl)c2ccccc12` (stereo not drawn) [KKL-1428], the “% activation” value stood at 0%.

Take `O=C(Nc1ccco1)N1CCN(Cc2cccs2)CC1` [KKL-1841]: the “% activation” value amounted to 1%.

Take `O=C(Nc1ccc(-c2nc3ccccc3c(=O)o2)cc1)c1ccccc1I` [KKL-1501]: the “% activation” value turned out to be 2%.

On to `O=C(c1cnn(C(=O)c2ccco2)c1)c1cc(F)ccc1O` [KKL-1685], for which the “% activation” value is listed as 3%.

Turning to `CCc1cc(C(=O)OC)c(N=C(S)NCc2ccc(Cl)c(Cl)c2)s1` [KKL-1547], the “% activation” value was 0%.

As to `CCOC(=O)CSc1nc(C#N)c(SCC(=O)OCC)s1` [KKL-0955], the “% activation” value was determined as 12%.

For `COc1cc(CN(CCCn2ccnc2)Cc2ccc(C)s2)cc2c1OCO2` [KKL-0341], the “% activation” value was 9%.

Turning to `CCC(NC(=O)c1cnc(C(C)(C)C)nc1)c1ccc(F)cc1` (stereo not drawn) [KKL-0932], the “% activation” value worked out at 5%.
